# From PubChem BioAssay
# NPC1 promoter act: activates the NPC1 promoter; AID 485313; actives 2.4% (n = 320,000); Huh7 NPC1 promoter luciferase reporter, 24 h; Potency, µM (series often up to 9.22 µM), without a hit: top-dose activation, hits mostly activators; also: % of control where 0% means no effect; nearly all actives have a fitted effect of over 60% in size
#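 Huh7 cells stably carrying NPC1 promoter–luciferase, plated in Opti-MEM with 10% FBS for 2 h, were exposed to compound in DMSO for 24 h at 37 °C; luciferase reagent was added for 10 min and luminescence read.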
# Rab9 prom act: activators of Rab9 promoter; Huh7 Rab9 promoter-luciferase reporter, luminescence, 24 h; Potency, µM (titrated, usually from 9.22 µM), for the others: top-dose activation, negative = inhibition, most hits filed as activators; actives 2.8% (n = 320,000); also: % of control where 0% means no effect; nearly all actives have a fitted effect of over 60% in size
#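 Huh7 cells stably carrying Rab9 promoter–luciferase reporter, plated 1500 cells/well, compound added after 2 h and incubated 24 h at 37 °C; luciferase luminescence then read after 10 min with detection reagent.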
# SMN2 splice up: enhancers of SMN2 splice variant expression; HEK293 SMN2-luciferase splicing reporter, luminescence, 30-36 h; Potency, µM (doses to about 46.1 µM), inactives show at the top dose activity change, positive = activation, most hits filed as activators; actives 2.8% (n = 210,000); also: % of control where 0% means no effect; nearly all actives have a fitted effect of over 55% in size
#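 qHTS luciferase splicing reporter: luminescence rises when SMN2 exon 7 is included in transfected HEK293 cells. Compound exposure lasted 30-36 h at 37C, with 4.5 mM final sodium butyrate as control, followed by a ONE-Glo read.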
# FLuc counter: firefly luciferase modulation, counter-screen for miR-21 project | actives 6.9% (n = 360,000) | purified FLuc, Km substrates, luminescence inhibition | Potency, µM (series often up to 57.5 µM), inactives show at the highest dose activity change, negative = inhibition, usual class: inhibitors;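 also: plate controls were vehicle for no effect and reference inhibitor for full effect; nearly all actives have a fitted effect of over 55% in size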
# Target sequence (P08659 whole entry, looked up): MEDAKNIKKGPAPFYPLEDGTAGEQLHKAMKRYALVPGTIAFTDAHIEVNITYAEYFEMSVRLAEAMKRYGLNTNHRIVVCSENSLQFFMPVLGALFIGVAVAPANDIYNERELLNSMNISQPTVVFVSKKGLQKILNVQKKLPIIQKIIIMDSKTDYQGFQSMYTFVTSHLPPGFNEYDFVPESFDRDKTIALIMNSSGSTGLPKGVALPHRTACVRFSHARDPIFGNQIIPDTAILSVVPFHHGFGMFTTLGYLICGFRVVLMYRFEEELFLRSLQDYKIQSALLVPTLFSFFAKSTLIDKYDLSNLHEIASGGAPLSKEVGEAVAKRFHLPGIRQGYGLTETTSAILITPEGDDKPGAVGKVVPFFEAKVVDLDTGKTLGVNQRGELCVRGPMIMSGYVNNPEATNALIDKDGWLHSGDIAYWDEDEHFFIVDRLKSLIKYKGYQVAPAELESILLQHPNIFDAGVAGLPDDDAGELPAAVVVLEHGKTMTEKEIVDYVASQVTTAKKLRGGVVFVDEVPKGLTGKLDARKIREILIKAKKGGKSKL
#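 Biochemical qHTS of compounds, final roughly 60 µM downward over six points, against 10 nM purified firefly luciferase using Km concentrations of substrates (10 uM D-luciferin, 10 uM ATP) in Tris acetate pH 7.5 buffer; luminescence output.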
# ELG1 genotoxic: genotoxicity induction in ELG1-luciferase HEK293T cells; AID 504466; Potency, µM (highest dose often 46 µM), for the others: at the highest dose activity change, positive = activation, actives largely listed as activators; actives 1.3% (n = 330,000); HEK293T ELG1-luciferase reporter, luminescence, 16 h; also: % of control where 0% means no effect; nearly all actives have a fitted effect of over 60% in size
#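 ELG1-luciferase HEK293T cells, 2,000/well; compound pinned in; 16 hr, 37 °C, 5% CO2; ONE-Glo, 30 min RT; luminescence on CCD imager.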
# Starred values were filed as active, the others as inactive; ? = inconclusive; . = not tested or not shown; [ ] = remark or other dose. Most compounds without a hit are left out; they make up all but 7.5% or so of the library. Calls follow the shape of the dose curve; as a rule, active = well fitted curve in the direction sought with a large enough effect; inconclusive = small, poorly fitted or top-dose-only effect, or another doubt; inactive = no such curve, though single readings can be large; an effect the other way counts as inactive or inconclusive. Potency is read from the fitted curve at half-maximal effect.
SMILES,NPC1 promoter act,Rab9 prom act,SMN2 splice up,FLuc counter,ELG1 genotoxic
O=C(CCc1nnc(C2CCCCC2)o1)N1CCN(c2ccccc2F)CC1,2.5µM*,3.5µM*,.,12µM*,?
O=C(NC1CCN(C(=O)Nc2ccccc2Cl)CC1)c1cccc(F)c1,-5%,-3%,.,-2%,-1%
CCc1ccccc1N(C)C(=O)Cn1cnc2sc(C)c(S(=O)(=O)N3CCC(C)CC3)c2c1=O,.,.,-2%,1%,.
O=C(Nc1cc2c(cc1Cl)OCCCO2)c1ccccc1,?,2.8µM*,11µM*,13µM*,6.3µM*
Cc1ccc(NC(=O)c2ccc(CSc3nnc(C)s3)cc2)c(C)c1,?,?,12%,13µM*,5%
CCC(=O)Nc1ccc2nc(C3CC3)n(Cc3ccc(C(C)(C)C)cc3)c(=O)c2c1,0.32µM*,?,.,1.5µM*,1.6µM*
COC(=O)c1ccc2c(c1)C(C)(C)C(/C=C/c1ccccc1O)=[N+]2C,-42%,-45%,-93%,15µM*,?
Cn1c(=O)cc(OCCCC(=O)NCc2ccco2)c2ccccc21,-8%,-4%,10µM*,-2%,18µM*
CCCCCc1ccc(-c2ccc(OC)cc2)nc1,0%,-9%,.,?,-13%
COc1ccc(/C=C/C(=O)NCCOc2ccc(C)cc2)cc1,-1%,1%,13%,?,1%
C/C=C/CSc1nc2c(c(=O)[nH]c(=O)n2C)n1Cc1ccc(C)cc1,0%,0%,-3%,2%,21µM*
COc1cc(/C=C/C(=O)c2ccc3c(c2)OCCO3)cc(Br)c1OCC(=O)N(C)C,-21%,-22%,.,12µM*,-35%
COc1ccc(Oc2cnc3ccccc3n2)cc1,?,3.5µM*,19%,-10%,-3%
Fc1ccccc1COc1ccc(-c2nnn(Cc3ccccc3F)n2)cc1,4%,0%,-11%,-17%,-2%
Cc1ccc2cc(NC(=O)c3ccccc3)ccc2n1,0.56µM*,0.4µM*,.,1.9µM*,1.8µM*
N/C(=N\OC(=O)CCC1CCCC1)c1cccc([N+](=O)[O-])c1,1%,1%,.,9.5µM*,4%
O=C(c1ccccc1)c1ccc(N2CCOCC2)c(F)c1,3.5µM*,3.5µM*,?,11µM*,?
COc1ccc(-c2cn3c(C)c(C(=O)Nc4ccncc4)sc3n2)cc1,-4%,-1%,-23%,?,2%
CCOc1ccc(CCNC(=O)COC(=O)c2cc([N+](=O)[O-])ccc2N2CCOCC2)cc1OCC,1%,4%,.,4%,-14%
O=C(CNCCO)N1CCc2ccccc21,2%,-2%,-4%,-4%,-4%
Cc1ccc(-c2csc(-c3c[nH]c4ccccc34)n2)c(C)c1,?,6%,21%,?,2%
CSc1ncc2c(=O)[nH]c(-c3ccccc3)nc2n1,-2%,0%[1.84 µM],.,?,4%
COc1cccc(/C=N/NC(=O)c2ccc3nc[nH]c3c2)c1O,4%,-3%,.,19µM*,-2%
CSc1ccc(CN(C)CC(=O)NC(=O)NCCC2=CCCCC2)cc1,0%,-4%,.,1%,0%
COc1ccc(-n2ncc3c(NCCN4CCOCC4)ncnc32)cc1,28%,?,-8%,15µM*,15µM*
SMILES,NPC1 promoter act,Rab9 prom act,SMN2 splice up,FLuc counter,ELG1 genotoxic
Cc1c(CC(=O)O)c(=O)oc2c(C)c3occ(-c4ccc(F)cc4)c3cc12,-2%,2%,.,2%,-1%
Cc1ccccc1NC(=O)CCc1c(C)nc2c(c1C)c(=O)n(C)c(=O)n2C,.,.,14%,6%,.
O=C(COc1ccc2ccccc2c1)NC1CC1,11%,?,-14%,17µM*,17%
CN(C)/C=N/C(=S)Nc1ccc(Cl)cc1Cl,?,?,?,19µM*,21µM*
Cc1cc(SCC(=O)c2cc(C)n(C)c2C)nc2ccccc12,0%,5%,-13%,-8%,-4%
COc1ccc(C(=O)Nc2ccc3nc(SCC(=O)N4CCOCC4)sc3c2)cc1,.,.,.,-7%,.
Cc1[nH]c2ccccc2c1/C=N/NC(=O)c1cc(-c2cccs2)[nH]n1,-4%,-1%,9%,15µM*,-5%
CCN(CC)C(=O)c1cccc(-c2ccc(OC)cc2)c1,9%,11%,6%,?,?
O=C(COc1ccc(Br)cc1CO)Nc1ccccc1,?,24%,-17%,?,10%
CCn1cc(S(=O)(=O)Nc2ccc3c(c2)OCCO3)cn1,3%,-9%,.,17µM*,?
CN(C)c1ccc(C(O)Cc2nc3ccccc3n2C)cc1 (stereo unspecified),?,?,.,?,4.6µM*
O=C1N=c2ccccc2=C1c1sc(NS(=O)(=O)c2ccccc2)nc1O,2%,2%,-7%,?,-1%
Cc1cccc(/C=C2\CS/C(=C\c3cccc(C)c3)C2=O)c1,-3%,3%,-6%,8.5µM*,8%
COc1ccccc1-c1noc(-c2ccccc2C(=O)Nc2ccccc2)n1,11%,26%,-3%,11µM*,4%
CCOC(=O)c1cnc2c(ccc3ccccc32)c1Nc1ccc(N(C)C)cc1,.,.,-3%,2%,.
COc1ccc(C(=O)C2CCCN(C(=O)CCc3scnc3C)C2)c(C)c1 (stereo unspecified),?,?,.,19µM*,?
CC(C)=C(C#N)c1nc2ccccc2s1,-1%,-9%,-4%,-14%,0%
CCOC(=O)/C(C#N)=C\c1ccc(OC)c(OC)c1,-10%,-17%,3%,-7%,0%
COc1cccc(/C=C/C(=O)c2ccc[nH]2)c1,3.2µM*,3.2µM*,?,2.1µM*,3.7µM*
CC(=O)Nc1ccc(NC(=O)c2ccccc2C)cc1,1%,-2%,?,-4%,18%
CCCCCn1nc(C)c(/C=N/NC(=O)c2ccoc2C)c1C,?,?,20µM*,21µM*,?
CC(C(=O)O)N1C(=O)C2C3CC(C2C1=O)C1C(c2ccccc2)c2sc(=O)[nH]c2SC31 (stereo unspecified),-4%,-2%,1%,9%,2%
Cc1noc(C)c1S(=O)(=O)N1CCCC1C(=O)O (stereo unspecified),2%,0%,.,-1%,0%
COc1ccc(CCNC(=O)C(=O)N2CCCCC2)cc1OC,1%,-2%,-14%,-2%,1%
O=C(Cn1nnc(-c2ccc(OCc3ccccc3F)cc2)n1)N1CCOCC1,?,?,13%,2.7µM*,?
Cc1ccc(C(=O)Nc2cccc(-c3ccc(N4CCOCC4)nn3)c2)cc1C,?,2.8µM*,.,2.1µM*,?
CCOc1nc(-c2ccc(OC)cc2)ccc1-c1noc(-c2ccncc2)n1,-4%,-6%,14%,3%,-1%
COc1ccc2oc(C(=O)NC(C)(C)C)c(C)c2c1,?,4µM*,13µM*,15µM*,?
COc1cccc2cc(C(C)=O)oc12,-1%,0%,-1%,-11%,2%
